Test results published in PubChem BioAssay (NCI).
Compounds without any hit were thinned out: in the full panel of roughly 83,000, 20% have a hit.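 The endpoint reported here, percent growth, reads 100 for growth as untreated, 0 for no net growth and -100 for all cells dead.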 Active and inactive are the calls of the source. The calls were made as follows: active = growth percent below 10; inactive = the rest.

These molecules were tested on MOLT-4 leukemia (assay: NCI-60 one-dose screen, 48 h (100 = growth as untreated, 0 = no growth, -100 = all killed)). Conditions: 10 µM unless noted.

Row | Structure (SMILES) | growth
1 | O=C(Nc1ccc(O)cc1)C(Cl)(Cl)Cl | 104% (inactive)
2 | CCCOC(=O)N[C@H]1CCc2c(Br)c(OC)c(OC)c(OC)c2-c2ccc(SC)c(=O)cc21 | 10.7% (inactive)
3 | CCOC(=O)[C@@H](C)C[C@H](Cc1ccccc1)NC(=O)c1csc([C@@H](C[C@H](C(C)C)N(C)C(=O)[C@@H](NC(=O)[C@H]2CCCCN2C)C(C)(C)CC)OC(C)=O)n1 | 13.5% (inactive)
4 | COc1ccc(NC([Se])=NC23CC4CC(CC(C4)C2)C3)cc1 | 5.72% (active)
5 | C[C@@]12CC=C3c4nc(Nc5cccc(O)c5)sc4CC[C@]3(C)[C@H]1CC[C@]1(C)C(=O)CC[C@@H]21 | 5.52% (active)
6 | O=[N+]([O-])/C=C\c1ccc(Cl)c(Cl)c1 | 37.1% (inactive)
7 | CC(C)OC(=O)[C@H](C)NP(=O)(Oc1ccccc1)C1CCCN(O)C1=O (some centres not stated) | 93.7% (inactive)
8 | C=CCn1cc(C=C2C(=O)N(C)C(=O)N(C)C2=O)c2ccccc21 | 97.6% (inactive)
9 | COC(=O)[C@@H](C)C[C@H](Cc1ccccc1)NC(=O)c1nc([C@@H](C[C@H](C(C)C)N(C)C(=O)[C@@H](NC(=O)[C@H]2C[C@H](O)CCN2C)C(C)C)OC(C)=O)sc1C(C)C | 11% (inactive)
10 | N#CC1C(C#N)C2CCC1C1C2N1c1ccccc1 (configuration not stated) | 91.2% (inactive)
11 | CC(C)(NC(=O)O[C@@H]1CN2CCC1CC2)c1csc(-c2ccc(F)cc2)n1 | 91.3% (inactive)
12 | CCC(C)(C)[C@H](NC(=O)[C@H]1CCCCN1C)C(=O)N(C)[C@H](C[C@@H](OC(C)=O)c1nc(C(=O)N[C@@H](Cc2ccccc2)C[C@H](C)C(=O)O)cs1)C(C)C | 15.5% (inactive)
13 | C[C@]12CCc3sc(-c4ccccc4O)nc3C1=CC[C@@H]1[C@@H]2CC[C@]2(C)C(=O)CC[C@@H]12 | 94.7% (inactive)
14 | Cc1cccc(N2CCN(C(C)C#N)CC2)c1 (configuration not stated) | 106% (inactive)
15 | O=C(Nc1ccc([N+](=O)[O-])cc1)C(Cl)(Cl)Cl | 107% (inactive)
16 | COP(=S)(N1CC1)N1CC1 | 101% (inactive)
17 | CC(=O)OC[C@]1(C)C=C2C(=O)[C@](C)(O)C3(CC3)C(C)=C2[C@H]1O | 12.2% (inactive)
18 | CS(=O)(=O)CCN1CC2CCCC(C2)C1 | 102% (inactive)
19 | CCOC(=O)[C@@H](C)C[C@H](Cc1ccccc1)NC(=O)c1csc([C@@H](C[C@H](C(C)C)N(C)C(=O)[C@@H](NC(=O)[C@H]2C[C@H](O)CCN2C)C(C)C)OC(C)=O)n1 | 11.9% (inactive)
20 | Cn1cc(C=O)c2nccnc21 | 101% (inactive)
21 | Cc1cc(N(CCCl)CCCl)ccc1C=Nc1ccccc1-c1ccccc1 | 41.9% (inactive)
22 | CNC(=O)Oc1ccc2c(c1)OCO2 | 94.3% (inactive)
23 | Cn1cccc1C1CC(=O)N(CCC[Se]C#N)C1=O (configuration not stated) | 3.58% (active)
24 | CC1(C)[C@H](O)[C@H](F)C[C@@]2(C)Oc3ccc(C(=O)Nc4ccc5c(c4)NC(=O)C54CCN(CCCCC#N)CC4)cc3C[C@H]12 | -19.5% (active)
25 | CCOC(=O)[C@@H](C)C[C@H](Cc1ccccc1)NC(=O)c1nc([C@@H](C[C@H](C(C)C)N(C)C(=O)[C@@H](NC(=O)[C@H]2CCCCN2C)C(C)C)OC(C)=O)sc1CCOCc1ccccc1 | -2.06% (active)
26 | C[C@]12CCc3sc(-c4cccc(F)c4)nc3C1=CC[C@@H]1[C@@H]2CC[C@]2(C)C(=O)CC[C@@H]12 | 5.82% (active)
27 | COC(=O)[C@H](C[C@H](Cc1ccccc1)NC(=O)c1csc([C@@H](C[C@H](C(C)C)N(C)C(=O)[C@@H](NC(=O)[C@H]2CCCCN2C)C(C)C)OC(C)=O)n1)NC(=O)OCc1ccccc1 | 16.1% [8.5 µM] (inactive)
28 | C[C@]12CC[C@H]3[C@@H](C[C@@H]4SC(Nc5ccccc5)=N[C@@]45CC(O)CC[C@]35C)[C@@H]1CCC2O (some centres not stated) | 6.79% (active)

What follows are molecules tested on SR leukemia in the same assay as above. Conditions: 10 µM unless noted.

Row | Structure (SMILES) | growth
29 | O=C(Nc1ccc(O)cc1)C(Cl)(Cl)Cl | 96.6% (inactive)
30 | CCCOC(=O)N[C@H]1CCc2c(Br)c(OC)c(OC)c(OC)c2-c2ccc(SC)c(=O)cc21 | 3.3% (active)
31 | CCOC(=O)[C@@H](C)C[C@H](Cc1ccccc1)NC(=O)c1csc([C@@H](C[C@H](C(C)C)N(C)C(=O)[C@@H](NC(=O)[C@H]2CCCCN2C)C(C)(C)CC)OC(C)=O)n1 | -4.98% (active)
32 | COc1ccc(NC([Se])=NC23CC4CC(CC(C4)C2)C3)cc1 | 5.11% (active)
33 | C[C@@]12CC=C3c4nc(Nc5cccc(O)c5)sc4CC[C@]3(C)[C@H]1CC[C@]1(C)C(=O)CC[C@@H]21 | 3.61% (active)
34 | O=[N+]([O-])/C=C\c1ccc(Cl)c(Cl)c1 | 7.87% (active)
35 | CC(C)OC(=O)[C@H](C)NP(=O)(Oc1ccccc1)C1CCCN(O)C1=O (some centres not stated) | 89.6% (inactive)
36 | COC(=O)[C@@H](C)C[C@H](Cc1ccccc1)NC(=O)c1nc([C@@H](C[C@H](C(C)C)N(C)C(=O)[C@@H](NC(=O)[C@H]2C[C@H](O)CCN2C)C(C)C)OC(C)=O)sc1C(C)C | 3.04% (active)
37 | N#CC1C(C#N)C2CCC1C1C2N1c1ccccc1 (configuration not stated) | 91.5% (inactive)
38 | CCC(C)(C)[C@H](NC(=O)[C@H]1CCCCN1C)C(=O)N(C)[C@H](C[C@@H](OC(C)=O)c1nc(C(=O)N[C@@H](Cc2ccccc2)C[C@H](C)C(=O)O)cs1)C(C)C | 6.11% (active)
39 | C[C@]12CCc3sc(-c4ccccc4O)nc3C1=CC[C@@H]1[C@@H]2CC[C@]2(C)C(=O)CC[C@@H]12 | 109% (inactive)
40 | CCOC(=O)N1CC1 | -20.9% (active)
41 | C=CCCCN=C=S | 27% (inactive)
42 | Cc1cccc(N2CCN(C(C)C#N)CC2)c1 (configuration not stated) | 98.2% (inactive)
43 | O=C(Nc1ccc([N+](=O)[O-])cc1)C(Cl)(Cl)Cl | 94.1% (inactive)
44 | COP(=S)(N1CC1)N1CC1 | 89.9% (inactive)
45 | O=C(N/N=C\c1ccc(N(CCCl)CCCl)cc1)c1cccc([N+](=O)[O-])c1 | 103% (inactive)
46 | CC(=O)OC[C@]1(C)C=C2C(=O)[C@](C)(O)C3(CC3)C(C)=C2[C@H]1O | 9.64% (active)
47 | CS(=O)(=O)CCN1CC2CCCC(C2)C1 | 93.9% (inactive)
48 | CCOC(=O)[C@@H](C)C[C@H](Cc1ccccc1)NC(=O)c1csc([C@@H](C[C@H](C(C)C)N(C)C(=O)[C@@H](NC(=O)[C@H]2C[C@H](O)CCN2C)C(C)C)OC(C)=O)n1 | 5.63% (active)
49 | Cn1cc(C=O)c2nccnc21 | 105% (inactive)
50 | Cc1cc(N(CCCl)CCCl)ccc1C=Nc1ccccc1-c1ccccc1 | 30.6% (inactive)
51 | CNC(=O)Oc1ccc2c(c1)OCO2 | 91.4% (inactive)
52 | Cn1cccc1C1CC(=O)N(CCC[Se]C#N)C1=O (configuration not stated) | 21.2% (inactive)
53 | CC1(C)[C@H](O)[C@H](F)C[C@@]2(C)Oc3ccc(C(=O)Nc4ccc5c(c4)NC(=O)C54CCN(CCCCC#N)CC4)cc3C[C@H]12 | 10.4% (inactive)
54 | CCOC(=O)[C@@H](C)C[C@H](Cc1ccccc1)NC(=O)c1nc([C@@H](C[C@H](C(C)C)N(C)C(=O)[C@@H](NC(=O)[C@H]2CCCCN2C)C(C)C)OC(C)=O)sc1CCOCc1ccccc1 | -36.9% (active)
55 | C[C@]12CCc3sc(-c4cccc(F)c4)nc3C1=CC[C@@H]1[C@@H]2CC[C@]2(C)C(=O)CC[C@@H]12 | 5.11% (active)
56 | COC(=O)[C@H](C[C@H](Cc1ccccc1)NC(=O)c1csc([C@@H](C[C@H](C(C)C)N(C)C(=O)[C@@H](NC(=O)[C@H]2CCCCN2C)C(C)C)OC(C)=O)n1)NC(=O)OCc1ccccc1 | -16.9% [8.5 µM] (active)
57 | C[C@]12CC[C@H]3[C@@H](C[C@@H]4SC(Nc5ccccc5)=N[C@@]45CC(O)CC[C@]35C)[C@@H]1CCC2O (some centres not stated) | 8.06% (active)
